Most compounds without a hit are left out; they make up all but 3.6% or so of the library.
mHTT-CaM PPI inh = inhibitors of human mutant huntingtin-calmodulin interaction. P42858. AlphaScreen His-mHTT/GST-CaM binding, luminescence. inhibition, % at 15 µM. hit rate 3.6% among 190,000. AID 1671202
Pf apPOL block = Pf-apPOL DNA polymerase inhibition. Recombinant Pf-apPOL, molecular beacon fluorescence, 1.5 h. inhibition, % at 10 µM. hit rate 0.25% among 210,000
Of the large screens only hits and unclear results are named; the others gave an inactive call. No stated cut-off is given here; in the data, active means inhibition above about 50%; inactive means the rest.

Cn1c(=O)n(-c2ccc(S(N)(=O)=O)cc2)c(=O)n1C	none
O=C(CNC(=O)c1cn(-c2ccccc2)nc1-c1ccc(F)cc1)c1ccccc1	none
CC1=NN(c2ccccc2)C(=O)/C1=C\c1cc(C)n(-c2cccc([N+](=O)[O-])c2)c1C	none
Cc1ccc(N2CC(C(=O)NC(C)C)CC2=O)cc1Cl (stereo not given)	none
CCCc1nn(-c2ccc(Cl)c(Cl)c2)c(CC)c1C(=O)N1CCOCC1	mHTT-CaM PPI inh 67
CCOc1cc(C=C2C(=O)c3ccccc3C2=O)ccc1OC(C)C(=O)O (stereo not given)	none
Cn1c(N2CCC(C(=O)Nc3ccc4c(c3)OCCO4)CC2)cc(=O)n(C)c1=O	mHTT-CaM PPI inh 57.5
CC(C)C(=O)NCc1csc(C2CCCN(C(=O)Cc3cccc(F)c3)C2)n1 (stereo not given)	none
Cc1c(C(=O)NNC(=O)c2ccc(Cl)cc2)ncn1Cc1ccc(Cl)cc1	none (no result: mHTT-CaM PPI inh)
CCOc1ncccc1C(=O)Nc1ccc(Nc2ccccc2)cc1	mHTT-CaM PPI inh 85
O=C(CC1(O)C(=O)N(Cc2ccccc2)c2ccccc21)c1ccc(Br)s1 (stereo not given)	mHTT-CaM PPI inh 52
Cn1nc(C(=O)NCc2ccc(F)cc2)c2c1CCN(C(=O)COc1ccc(F)cc1)C2	mHTT-CaM PPI inh 81
CC1(C)OCC2(CO1)CN(C(=O)C(=O)c1c[nH]c3ccccc13)C2	none
COc1ccccc1CNC(=O)C1CCc2sc(C(=O)N3CCCC3)cc2C1 (stereo not given)	none
CC(C)(C)NCC(O)COc1ccc(C23CC4CC(CC(C4)C2)C3)cc1 (stereo not given)	mHTT-CaM PPI inh 100.3
O=C(NCc1ccccn1)C1CCN(c2nc3ccc(-c4cncnc4)nc3s2)CC1	none
COCCn1cc2c3c(cccc31)CN(C(=O)c1ccccc1OC)CC2	mHTT-CaM PPI inh 52.1
Cn1cccc1-c1cc2n(n1)CCCN2C(=O)CCC(=O)N1CCC(C(N)=O)CC1	none
CCOCCCNC(=O)CC1CCN(C(=O)c2sc(-c3ccc(F)cc3)nc2C)CC1	none
Cc1cc(C)cc(C(=O)N2CCCC(C(=O)Nc3cccc(Br)c3)C2)c1 (stereo not given)	none
c1cc2c(cc1CNc1ccc3c(c1)CCC3)OCO2	mHTT-CaM PPI inh 72
COCCCNC(=O)C1CCN(C(=O)c2cccnc2-c2ccccc2C)CC1	none
C[C@@]12CCC=C[C@H]1[C@H](c1cccc([N+](=O)[O-])c1)N(Cc1ccccc1)C2=O	none
O=C1Cc2ccccc2C1=C1Cc2ccccc2C1	none (no result: mHTT-CaM PPI inh)
COc1ccc(C2C3=C(CCCC3=O)Nc3nc(-c4cccc(Cl)c4)nn32)cc1OC (stereo not given)	none
CC(=O)N1CCN(c2nc3c(s2)CC(C(=O)Nc2cccc(C)c2C)CC3)CC1 (stereo not given)	none
Cc1cc2c3c(C)n(C)c(C)c3c(C)nn2c1	mHTT-CaM PPI inh 79
O=c1[nH]c2c(s1)C1c3ccccc3OC3CCCC(S2)C31 (stereo not given)	mHTT-CaM PPI inh 51.5
Nc1ncnc(SC2=NCCS2)c1[N+](=O)[O-]	mHTT-CaM PPI inh 59
O=C(CSc1cccc2cccnc12)N1CCOCC1	none
COCCNC(=O)C1CCN(Cc2cc3ccccc3n2Cc2cccc(Cl)c2)CC1	mHTT-CaM PPI inh 91.3
C=CCN1C(=O)C(O)(CC(=O)c2ccc([N+](=O)[O-])cc2)c2ccccc21 (stereo not given)	none
Cc1nn2c(CNC(=O)c3cccc(C(F)(F)F)c3)c(C)nc2s1	none
O=C(NCc1cc(F)cc(F)c1)C1CCCN(c2nnc3ccccn23)C1 (stereo not given)	none
Cc1ccc(Cl)cc1N1CCN(c2ncnc3c2nc2n3CCCC2)CC1	mHTT-CaM PPI inh 99
CC(C)N1CCC(CNC(=O)C2CCCCC2)CC1	none
Cc1ccc(Cl)cc1-n1nc(C)c2c1CCCC2=O	none
CC(=O)c1ccc(NC2=C(N3CCCCC3)C(=O)c3ccccc3C2=O)cc1	none
O=C1OC(c2ccc(F)cc2)=N/C1=C\C=C\c1ccccc1	none
O=C(c1cccc(Br)c1)N1N=C(C(F)(F)F)CC1(O)c1ccc(Cl)cc1 (stereo not given)	none
CCC1=NN(C(=O)c2ccc([N+](=O)[O-])cc2)C(O)(c2ccccc2)C1 (stereo not given)	none
Oc1ccc(Cl)cc1C1=NC2(CCNCC2)NC(c2ccccc2O)C1 (stereo not given)	mHTT-CaM PPI inh 100
COc1ccccc1-c1nnc(NC(=O)COc2ccccc2)o1	mHTT-CaM PPI inh 77
CCOC(=O)c1oc2ccccc2c1NC(=O)C12CC3CC(CC(C3)C1)C2	none
Cc1[nH]c2ccccc2c1SCCNC(=O)COc1ccc(Cl)cc1Cl	mHTT-CaM PPI inh 93.0
Cc1cc(C)n2nc(SCCC(=O)NCc3cccs3)nc2n1	none
O=C(Cc1c[nH]c2ccccc12)N(Cc1cccs1)C1(C(=O)NC2CCCCC2)CCCCC1	none
c1ccc(OCCCCSc2nnc(-c3ccccc3)o2)cc1	none
O=C1CCCC2=C1C(c1ccc3c(c1)OCO3)n1nc(-c3cccc(Cl)c3)nc1N2 (stereo not given)	none
O=C(COc1nsnc1N1CCCCC1)Nc1ccc(Br)cc1	mHTT-CaM PPI inh 51.0
CC1=C(C#N)C(=O)N(CC(C)O)C(=O)/C1=C\c1ccc(-c2ccc(Cl)cc2)o1 (stereo not given)	none
Cc1c(C(=O)NCc2ccccn2)oc2ccc(S(=O)(=O)N3CCOCC3)cc12	none
COc1cccc(NC(=O)c2ccc([N+](=O)[O-])c(C)c2)c1	none
Cc1ccc(C)n1Cc1ccc(C(=O)O)cc1	mHTT-CaM PPI inh 53
Cc1cccc(C(=O)Nc2ccccc2I)c1	none
COc1ccccc1NC(=O)N1CCCC2(C1)Nc1ccccc1NC2=NC(C)(C)C (stereo not given)	mHTT-CaM PPI inh 66.8
CCOc1ccc(NC(=O)c2c(NC(=O)CNCC3CCCO3)sc3c2CCC3)cc1 (stereo not given)	none
COCCn1cc2c3c(cccc31)CN(C(=O)c1ccccc1Cl)CC2	none
CCc1ccc(C(=O)N2C(C(=O)NCC3CCCO3)COC23CCCCC3)cc1 (stereo not given)	none
COc1cc(OC)c(NC(=O)N2CCCC2c2cc(C(C)C)on2)cc1Cl (stereo not given)	none
CCOc1ccc(C(=O)N2CCC(c3noc(-c4ccccc4C)n3)CC2)cc1OCC	none
CC1=Nc2ccccc2NC(=O)C1Cc1ccccc1 (stereo not given)	mHTT-CaM PPI inh 91.1
Cc1ccc(C)c(S(=O)(=O)N=C2C=CC(=O)C(Br)=C2)c1	mHTT-CaM PPI inh 65
Cc1cc(C)cc(NC(=O)c2ccc3c(c2)N(S(C)(=O)=O)CC3)c1	none
CSc1ccccc1CN1CCC(CNC(=O)c2ccc3c(c2)OCO3)CC1	none
COc1cc(OC)c(OC)cc1CN1CCc2nc(N3CCC(C)CC3)ncc2C1	none
Nc1ccccc1N=Cc1cc(Br)cc(Cl)c1O	mHTT-CaM PPI inh 66.0
O=C1CSC(c2cn(-c3ccccc3)nc2-c2cc3ccccc3oc2=O)N1Cc1ccco1 (stereo not given)	none
N#CC1=C(N)C(C#N)(C#N)C(c2cccs2)C2CC(c3ccccc3)CC=C12 (stereo not given)	mHTT-CaM PPI inh 96.0
CS(=O)(=O)N1CCN(c2ccc([N+](=O)[O-])c(NCCOc3ccc(Cl)cc3)c2)CC1	none
Cc1ccc2c(c1)c1c3n2CCN(C=O)C3CCC1 (stereo not given)	none

Bioassay records deposited in PubChem by University of Kansas High Throughput Screening Laboratory.
